How the values were obtained:
Assay type in all cases: functional
[1] = target: Solute carrier family 2, facilitated glucose transporter member 1 (Homo sapiens) (UniProt P11166); test: ST_JUDE_LEISH: Cytotoxicity at 2uM final concentration against transgenic Leishmania Mexicana promastigotes LmGLUT1 that are glucose transport deficient and complemented with the human glucose transporter GLUT1. Activity is measured by DNA content using SYBR green in vitro
[2] = target: Hexose transporter 1 (Plasmodium falciparum) (UniProt O97467); test: ST_JUDE_LEISH: Cytotoxicity at 2uM final concentration against transgenic Leishmania Mexicana promastigotes LmPfHT that are glucose transport deficient and complemented with the Plasmodium falciparum hexose transporter. Activity is measured by DNA content using SYBR green in vitro
[3] = target: Glucose transporter (Leishmania mexicana) (UniProt O61059); test: ST_JUDE_LEISH: Cytotoxicity at 2uM final concentration against transgenic Leishmania Mexicana promastigotes LmGT2 that are glucose transport deficient and complemented with the L. Mexicana glucose transporter 2. Activity is measured by DNA content using SYBR green in vitro

Solute carrier family 2, facilitated glucose transporter member 1 (Homo sapiens), sequence (P11166 whole entry): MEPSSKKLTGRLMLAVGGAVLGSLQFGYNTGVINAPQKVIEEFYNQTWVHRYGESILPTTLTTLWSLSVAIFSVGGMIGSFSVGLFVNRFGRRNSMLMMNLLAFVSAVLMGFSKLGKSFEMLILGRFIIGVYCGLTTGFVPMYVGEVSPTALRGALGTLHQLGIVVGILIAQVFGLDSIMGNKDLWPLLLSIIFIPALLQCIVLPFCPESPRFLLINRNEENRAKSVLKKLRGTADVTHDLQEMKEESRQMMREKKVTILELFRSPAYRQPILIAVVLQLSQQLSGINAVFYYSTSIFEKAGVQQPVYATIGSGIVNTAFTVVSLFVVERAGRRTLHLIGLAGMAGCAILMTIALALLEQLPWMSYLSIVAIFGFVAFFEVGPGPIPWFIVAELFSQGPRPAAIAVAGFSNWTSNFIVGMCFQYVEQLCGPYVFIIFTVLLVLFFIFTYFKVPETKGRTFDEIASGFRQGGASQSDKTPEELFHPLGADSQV

| Compound | inhibition [1] | inhibition [2] | inhibition [3] |
| --- | --- | --- | --- |
| CC(=O)Nc1csc(-c2cnc(/C=C(\C)C[C@@H]3OC[C@H](C[C@@H]4O[C@H]4[C@@H](C)[C@H](C)O)[C@@H](O)[C@H]3O)o2)c1 | 3.6% | 4.42% | 2.39% |
| CC(C)(C)CC(C)(C)c1ccc(O)c(CNC2CCCCC2)c1 | 1.96% | 2.09% | -0.74% |
| COc1cc(Nc2nccc(N3CCC(NC(=O)Nc4cc(C)ccc4C)C3)n2)cc(OC)c1OC (stereo not given) | 1.64% | 1.62% | 2.46% |
| COc1ccc2ncc(F)c([C@H](O)CN3CCC(NCc4cc5c(cn4)OCCO5)CC3)c2c1 | 6.21% | 6.52% | 2.51% |
| O=C(CCN1C(=O)c2ccccc2C1=O)N1CCN(CC=Cc2ccccc2)CC1 | -1.54% | -1.32% | -1.76% |
| CCCCCCCc1c2c(C)c(C(=O)OCC)nc-2cc2n1CC(C)=C2C | 3.56% | 2.2% | 3.09% |
| CCN(CCNC(=O)C1CCN(c2cc(-c3cccc(C)c3)ncn2)CC1)Cc1ccccc1 | 4.41% | 3.37% | 4.06% |
| CS(=O)(=O)CCNCc1ccc(-c2cc3c(Nc4ccc(OCc5cccc(F)c5)c(Cl)c4)ncnc3s2)[nH]1 | 0.33% | 0.24% | 0.92% |
| Cc1cccc(OCC(=O)Nc2cccc(NC(=O)COc3cccc(C)c3)n2)c1 | 0.99% | 1.55% | 1.64% |
| COc1ccc2nccc([C@@H](O)CN3CCC(NC(=O)C(c4cc5ccccc5s4)N4CC(C)OC(C)C4)CC3)c2c1 (stereo not given in full) | 4.19% | 2.81% | 3.57% |
| Cc1cc(OCCCN2CCC(NS(=O)(=O)c3ccc(Cl)c(Cl)c3)CC2)c2ccccc2n1 | 4.28% | 4.69% | 4.76% |
| CC(C)c1nc2c(N)nc(N)nc2nc1N | -0.33% | 0.25% | 1.01% |
| Cc1cc(O)c2c(c1)OC(C)(C)C=C2C1=CCN(Cc2ccccc2)CC1 | 5.82% | 6.87% | 5.88% |
| CCCCCN1CCCC(NS(=O)(=O)c2cccc(C(=O)Nc3cccc(C(F)(F)F)c3)c2)C1 (stereo not given) | -0.69% | -0.64% | -2.02% |
| CCc1cc(NCc2ccncc2)nc(Nc2ccc(F)cc2)n1 | 14.4% | 6.44% | 4.12% |
| N=C1N=C(N)NC2(CCCCC2)N1OCCCOc1cccc2ccccc12 | 54.1% | 60% | 37.9% |
| CN1CCN(CCCN(Cc2ccc(-c3cccc(CNCc4ccc5c(c4)OCO5)c3)cc2)C(=O)NCCc2ccccc2)CC1 | 5.4% | 2.67% | 3.58% |
| CCOc1cc(C(=O)NCCN(CC)c2cccc(C)c2)ccc1-c1nc2cc(Cl)ccc2[nH]1 | 3.14% | 1.88% | 1.84% |
| Oc1cc2c(cc1CN1CCN(Cc3ccccc3F)CC1)CCC2 | 1.19% | -1.37% | 2.62% |
| CC(CN(C)C)C(=O)Nc1ccc(-c2cccc(-c3nc4cc(C(F)(F)F)ccc4[nH]3)c2)cc1 (stereo not given) | 1.9% | 1.89% | -2.14% |
| CON=Cc1sc(CNCCCN=c2cc(O)c3ccccc3[nH]2)c(C)c1Br | 4.13% | 4.13% | 3.41% |
| CNCc1ccc(-c2cccc(CNCc3ccc(-c4ccccc4)cc3)c2)c(C(=O)OC)c1 | 1.39% | 2.72% | 2.91% |
| CN(C(=O)NCCc1ccccc1)C1CCN(CCCCCNC(=O)/C=C/c2ccc(Cl)c(Cl)c2)CC1 | 14.9% | 12% | 12.4% |
| CC(C)C[C@@H](C(=O)Nc1ccc(Cc2ccc(NC(=O)[C@H](CC(C)C)N(C)C(=O)OC(C)(C)C)cc2)cc1)N(C)C(=O)OC(C)(C)C | 0.03% | -1.12% | -0.46% |

| Compound | inhibition [1] | inhibition [2] | inhibition [3] |
| --- | --- | --- | --- |
| O=C(/C=C/c1ccc(Cl)c(Cl)c1)NCCCCCN1CCCC(CCCNC(=O)Nc2ccc(C(F)(F)F)cc2)C1 (stereo not given) | 11.3% | 9.28% | 5.82% |
| Cc1ccc(NC(=O)c2ccc(CN3CCCN(Cc4cccc(O)c4)CC3)cc2)cc1C | 0.9% | 0.45% | 4.65% |
| CCN(CC)CCc1ccc2c(=O)cc(CCc3cccc(F)c3F)n(CC(=O)N(C)Cc3ccc(-c4ccc(C(F)(F)F)cc4)cc3)c2c1 | 5.18% | 5.23% | 3.78% |
| c1cc(-c2ccc(CNCc3ccsc3)cc2)cc(-c2nc3ccccc3[nH]2)c1 | 1.08% | 3.56% | -2.01% |
| Cc1c(CNCCCNc2cc(=O)c3ccccc3[nH]2)sc(C(F)F)c1Br | -0.36% | -0.4% | -1.09% |
| COc1cc2nc(NCCc3ccccc3)nc(NCc3cnn(C)c3C)c2cc1OC | 9.47% | 8.36% | 7.1% |
| COc1ccc(Nc2nc(N/N=C/c3ccc(-c4ccc([N+](=O)[O-])cc4)o3)nc(Nc3ccccc3)n2)cc1 | 14.4% | 10.6% | 9.94% |
| O=C(CCNc1ccnc(NCC2CCCCC2)n1)Nc1ccccc1 | 7.25% | 5.25% | 3.46% |
| CC1(C)N=C(N)N=C(N)N1OCCc1ccc2ccccc2c1 | 1.63% | 1.47% | 3.22% |
| CCCCCCCN1CC[C@@H](CCC(O)c2ccnc3ccc(OC)cc23)[C@@H](CC)C1 (stereo not given in full) | -0.47% | 0.63% | 0.73% |
| COc1cc(F)c2ncc(Cl)c(CCN3CCC(NCc4ccc5c(c4)OCCO5)CC3)c2c1 | 41.6% | 54.6% | 68.8% |
| O=C(NCC1CCC1)c1cnc(Nc2cccc(Cl)c2)nc1N1CCC1 | 14.5% | 12.8% | 12.4% |
| c1cc2c3c(cccc3c1)NC(CCCCCCCCC1=Nc3cccc4cccc(c34)N1)=N2 | 2.66% | 1.67% | 2.28% |
| CC(=O)c1c(CC(=O)O)c2ccccc2n1O | 2.28% | 4.52% | 3.07% |
| Cn1cncc1C(=O)NC1CCN(c2ccnc(Nc3ccc(F)cc3)n2)C1 (stereo not given) | 0.07% | -0.1% | 0.61% |
| CCc1ccc(S(=O)(=O)Nc2cccc(CCN3CCC(N4CCCCC4)CC3)c2)cc1 | 1.95% | 1.48% | -0.34% |
| CS(=O)(=O)CCN(CCS(C)(=O)=O)Cc1ccc(-c2ccc3ncnc(Nc4ccc(OCc5cccc(F)c5)c(Cl)c4)c3c2)o1 | 2% | 2.02% | 2.35% |
| O=C(NCCc1ccccc1)N(Cc1cccc(-c2ccc(CNCc3ccc4c(c3)OCO4)cc2)c1)C1CCN(Cc2ccccc2)CC1 | 1.17% | 2.76% | 1.29% |
| CC(C)(C)c1cc(CN2CCN(Cc3ccccc3)CC2)cc(C(C)(C)C)c1O | 1.34% | 2.9% | 2.7% |
| O=C(N/C=N/c1cc([N+](=O)[O-])c(-c2cccnc2)n1-c1ccc(O)cc1)c1ccccc1 | -0.13% | -1.73% | -1.68% |
| CN(C)CCNC(=O)NC1CN(c2ncnc3cc(-c4ccccc4)sc23)C1 | 5.45% | 4.29% | 4.03% |
| Cc1nc(N)nc(N)c1-c1ccc(Cl)c(Cl)c1 | 6.9% | 5.53% | 5.34% |
| COc1ccc(NC(=O)c2ccc(-c3cccc(OCc4ccccc4)c3)cc2)cc1N1CCN(C)CC1 | 1.72% | 0.6% | -0.95% |
| CC(C)(C)Oc1ccc(NC(=O)c2ccccc2O)cc1 | 6.73% | 5.36% | 4.28% |

| Compound | inhibition [1] | inhibition [2] | inhibition [3] |
| --- | --- | --- | --- |
| CCN(CC)CCN(Cc1ccc(-c2ccc(C(F)(F)F)s2)cc1)C(=O)Cn1c(CCc2cccc(F)c2F)nc(=O)c2ccccc21 | 1.5% | 2.39% | 2.57% |
| O=C(Nc1cccc(C(F)(F)F)c1)N1CCOC(CCN2CCC(c3ccccc3)CC2)(c2ccc(Cl)c(Cl)c2)C1 (stereo not given) | 1.69% | 1.44% | 0.72% |
| CCn1cc(-c2nc(-c3cc(OC)cc(OC)c3)no2)c(=O)c2ccccc21 | 12.3% | 6.39% | 2.79% |
| OC(CN1CCN(Cc2ccccc2)CC1)Cn1c(-c2ccccc2)c(-c2ccccc2)c2ccccc21 (stereo not given) | 2.91% | 3.3% | 2.72% |
| CC(C)(CNC(=O)C1CCN(CCOCc2ccccc2)CC1)c1nc(-c2ccc(Cl)c(O)c2)c(-c2ccncc2)[nH]1 | 1.22% | 0.65% | 2.74% |
| Cc1cc(Nc2cccc(C(F)(F)F)c2)nc(N)n1 | 0.43% | 0.91% | 1.19% |
| Cc1ccc2c(c1)nc(N)n2C[C@H](O)c1ccccc1 | 1.01% | 1.37% | 1.1% |
| CCCCCCSc1nnc(COc2cccc3ccccc23)n1-c1ccc(OC)cc1 | 11% | 12.1% | 10.3% |
| N=C(N)NC(=O)Nc1ccc(Cl)c(C(F)(F)F)c1 | 1.17% | 2.97% | 1.44% |
| Oc1cc(Nc2ccnc3cc(-c4cccc(CN5CCCCC5)c4)ccc23)c(F)cc1Cl | 3.41% | 2.51% | 2.54% |
| O=C(NCCc1ccccc1)N(Cc1ccccc1-c1ccc(CNC2CCCC2)cc1)C1CCN(Cc2ccccc2)CC1 | 7.74% | 7.15% | 5.58% |
| O=S(=O)(c1c(Cl)cccc1Cl)N1CCCCC(c2ccc(C(F)(F)F)cc2)=N1 | 2.16% | 4.23% | 4.51% |
| c1ccc2c(c1)cc(CNCCCN1CCN(CCCNCc3cc4ccccc4c4ccccc34)CC1)c1ccccc12 | -0.37% | 0.84% | -0.41% |
| O=C(Nc1ccon1)c1cc(-c2cccnc2)nc2ccc(Br)cc12 | 2.83% | 5.32% | 0.72% |
| CCNc1cc(C(=O)N[C@@H](Cc2ccccc2)[C@H](O)CNC23CCC(CC2)CC3)cc(N2CCCCS2(=O)=O)c1 | 0.73% | 0.04% | 0.09% |
| Cc1ccc(NC(=O)NCCCCCN2CCC(c3c[nH]c4ccccc34)CC2)cc1I | 3.96% | 3.64% | 3.15% |
| CC(C)N1CCN(C(=O)c2ccc(CNCCCN3CCN(c4cccc(Cl)c4Cl)CC3)o2)CC1 | -2.44% | -1.41% | -1.3% |
| Cc1noc(-c2cccs2)c1C(=O)NCCc1cccc(Cl)c1 | 5.34% | 5.32% | 2.4% |
| CCOCCCNc1sc(S(=O)(=O)c2ccccc2)nc1S(=O)(=O)c1ccc(C)cc1 | 8.93% | 8.79% | 9.56% |
| N#Cc1ccc(-c2ccc(OCC(O)CN3CCCN(Cc4cccc(O)c4Cl)CC3)cc2)cc1 (stereo not given) | 4.04% | 0.72% | 1.67% |
| Nc1ncc(-c2cn[nH]c2)cc1-c1nc2ccc(F)cc2[nH]1 | 2.58% | 3.29% | 1.99% |
| Fc1ccc2[nH]c(-c3ccc(-c4ccc(CN5CCC(CCN6CCCCC6)CC5)cc4)s3)nc2c1 | 5.18% | 3.85% | 4.98% |

Source: ChEMBL document CHEMBL3433997, “St. Jude Leishmania screening dataset” (2016)
